From the supplement of paper PMC11417369
± gives the standard deviation of the averaged measurements. Over roughly 25,000 sequences, “ln(normalized median fluorescence intensity)” has its median near 8.6; the highest 2% begin near 10. Many of the other results were omitted from the sample, so the highest values are more common in it than they were.

system: PfAP2-EXP AP2 domain (GST-tagged); assay: gcPBM binding intensity (ln(normalized median fluorescence intensity)); higher = stronger DNA binding
How it was run: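 Binding intensity is the highest Masliner-normalised natural-log median intensity over replicate spots in either probe orientation. To obtain it, GST-tagged P. falciparum DNA-binding domains made in E. coli were incubated for 1 h on an Agilent 4 × 180k array of primer-extended double-stranded 36-bp intergenic genomic probes plus negative controls. Detection used Alexa488 anti-GST antibody with scanning at 488 nm.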

| Sequence | gcPBM binding intensity (ln) |
| --- | --- |
| ATCTTTTCATATTGCTGTACAAATTATTTTCATTCG [XGTACX_site492] | 9.05 ± 0.45 |
| ATTATATATATATATAAACACACATAAATATAAATA [CACACA_site8291] | 8.56 ± 0.38 |
| TATAATTGTCTTCACACACACATATATATATATATA [CACACA_site2743] | 10.2 ± 0.29 |
| AGGCACTTATAATAATGTACATAAATAAAAAGAAAA [XGTACX_site6037] | 8.81 ± 0.35 |
| GAGGTCTTTTTTAATGTGCACATATATATATATATA | 10.3 ± 0.25 |
| TTTTTATATATATTCTCACACACTTTTTATTTTAAC [CACACA_site657] | 8.7 ± 0.46 |
| ATTCATCCAATAATGTGAATTATCATGATAAACTTA [TGCATGCA_negctrl_site406] | 8.26 ± 0.43 |
| AAATATAAAAAAAATATATAATTTTTACATCGAATT [CACACA_negctrl_site544] | 8.24 ± 0.38 |
| TATATGGAGAGATATGCACACTGTATGAATGCCCCC [CACACA_site8853] | 10.3 ± 0.33 |
| TTATAAAAAAAAAAAAAAAATATATATATATATATA [XGTACX_negctrl_site592] | 10.3 ± 0.13 |
| TATAATATATTTATATGTACTTATTTATTTATATAT [XGTACX_site6519] | 8.39 ± 0.34 |
| GTAATTTTTTTCTATACACACATATATATAATATAT [CACACA_site2655] | 8.74 ± 0.32 |
| TTAAAAAGAAAGTTCACACACATATATATGACGGAA [CACACA_site2602] | 8.93 ± 0.45 |
| AAATTATTAAAAAAAAGTACATATATATATATATAT [XGTACX_site8313] | 10.4 ± 0.25 |
| CATATTCCCCCCCACACACACACACCCATACATACC [CACACA_site2303] | 11.1 ± 0.18 |
| ATATATATATATATATGTACATATATATTGTTGATC [XGTACX_site8893] | 10.1 ± 0.26 |
| TTATATGCATAAAAACGTACAAAAATGTATTCATGT [XGTACX_site2215] | 8.71 ± 0.38 |
| CAAGGAACCAGACACACACACATAAATGTATTTATA [CACACA_site6491] | 8.39 ± 0.48 |
| TAAATTAATAAACAAGTGCATATATATATATATATA | 10.2 ± 0.38 |
| CATATATATATATATACACACATATATATTTTCTTT [CACACA_site1457] | 8.69 ± 0.15 |
| AAAAAATAAATAAATACACACAAATATATATATATA [CACACA_site2543] | 10.2 ± 0.071 |
| GTGCATATGTAGATATGTACATATTTATTTATTATT [XGTACX_site7343] | 8.38 ± 0.16 |
| GAATATTAAACAAACACACACACATATATATATATA [CACACA_site3382] | 10.1 ± 0.32 |
| TTTAATATGAATTTATGTACATATATATATATATAT [XGTACX_site6337] | 10.2 ± 0.35 |

| Sequence | gcPBM binding intensity (ln) |
| --- | --- |
| TGTAGTCTGGAGAAACGTACACAGTATCTGGTAACA [XGTACX_site4938] | 8.34 ± 0.36 |
| AACATTATAAGACACACACACACATATATAAATATA [CACACA_site6622] | 8.65 ± 0.58 |
| AAAGCACCCAAGAATACACACAAATATTATAAAAAA [CACACA_site111] | 8.57 ± 0.58 |
| GGATATAACAAACACACACACACATATATATATATT [CACACA_site4141] | 8.59 ± 0.19 |
| TAATGATAAATACATACACACAAAAAATGATATATA [CACACA_site7258] | 8.6 ± 0.32 |
| ATTCTACACCCACATACACACATATATATATATATA [CACACA_site3426] | 10.2 ± 0.26 |
| AAAAAAAAAAAACATACACACATACATACATATATA [CACACA_site8222] | 8.48 ± 0.4 |
| CTTACATAAAATATCACACACATAAAAAAACAATAT [CACACA_site1901] | 8.87 ± 0.39 |
| AAAAGATAATTATGCACACACACACCCAGACACAAC [CACACA_site5428] | 9.11 ± 0.4 |
| ATGTTTATTTATTTATGTACTTATATATTTATATAT [XGTACX_site7924] | 8.78 ± 0.34 |
| TACGAAATCATATGTACACACACATATATATATATA [CACACA_site5216] | 10.1 ± 0.39 |
| ATATTTACCACTGTATGTACATATATAAAATATATC [XGTACX_site6373] | 8.81 ± 0.18 |
| TATATACATAAACACACACACACATATATATATATA [CACACA_site8707] | 10.2 ± 0.29 |
| TAAATATATTTATACACACACACCAAAGCAATAGAT [CACACA_site7393] | 9.12 ± 0.35 |
| TTGTTCATCTTTTTTTTTTTTTTTTTTTTTTAAATC [CACACA_negctrl_site191] | 8.18 ± 0.62 |
| TTATGTAAATAATTTTGTACTTAAATTATTATATAA [XGTACX_site1491] | 8.08 ± 0.4 |
| TGAATATTTCTATATACACACATATAAATATAAATA [CACACA_site7593] | 8.26 ± 0.36 |
| TATTATAATTAATATACACACGCTTATATATATATA [CACACA_site75] | 9.93 ± 0.3 |
| TATAAAATACTGTATCGATGGGGGAGGGCGCAGGGG [TGCATGCA_negctrl_site250] | 10.3 ± 0.11 |
| TCCTTATTTCATATTTTTAAATAATACAAAAAAAAA [CACACA_negctrl_site773] | 8.06 ± 0.38 |
| CTTTGTAGTTGGTCCACACACATATCTGGAAGAATA [CACACA_site4834] | 8.54 ± 0.39 |
| TATAATATATATTTGTGTCCACAACATTTTTAATAT [XGTACX_site2089] | 8.56 ± 0.28 |
| TTTTAAAATATATTTGTATATATATATATATATATA [XGTACX_negctrl_site536] | 10.4 ± 0.35 |
| TAGTTACCTTAATATTGTACTTTTCTTTCATATATG [XGTACX_site1309] | 8.82 ± 0.38 |

| Sequence | gcPBM binding intensity (ln) |
| --- | --- |
| AAAAAAAAAAAAAAAAGTACATATATATATAATTAT [XGTACX_site7836] | 8.54 ± 0.43 |
| ATATTTATAACTTGGTGTACTTTGAAAAAAAAAAAA [XGTACX_site5194] | 8.38 ± 0.26 |
| ACATGAATTTATATGTGTACTAACTATATTCTTAAA [XGTACX_site5966] | 8.27 ± 0.25 |
| AACTTATTAAGCCCTCCACATTTCTCTACTACAACT [CACACA_negctrl_site1552] | 8.61 ± 0.43 |
| AATTTATATGTTTTGTGTACACAATTTATTAAATTA [XGTACX_site6448] | 9.03 ± 0.29 |
| TATAAGTTTATATATACACACATATATATATATATA [CACACA_site3274] | 10.2 ± 0.34 |
| ATTTTGATAACCGTACGTACATATATATATATATAT [XGTACX_site6605] | 10.3 ± 0.35 |
| ATATATTTACTTAATACACACAAAAAAAAAAAAAAA [CACACA_site3657] | 8.21 ± 0.52 |
| TTTTGAAGCTTTAAAACATATATATATATATATATA [CACACA_negctrl_site184] | 10.3 ± 0.4 |
| ATATATATATAATGTAGTACTATTTAATAATAAGCC [XGTACX_site1263] | 9.775 ± 0.078 |
| TATATATATATATAGGTGCAATATTGAAAAAATATC [GTGCAC_site9535] | 10.3 ± 0.21 |
| AAAAAAAAATTAAAAACACACATATATATATATATA [CACACA_site1580] | 10.2 ± 0.39 |
| ATATATTATTATACATGTACATATATAGATATATAT [XGTACX_site4358] | 8.53 ± 0.35 |
| AAAAAAATATAAATACGTACATATATATATATATAT [XGTACX_site432] | 10.2 ± 0.46 |
| ATATATATATATATATGTACATATTTTATAACTGTA [XGTACX_site5395] | 10.2 ± 0.33 |
| TAATATTGACTATATACACACATATATATATATATA [CACACA_site575] | 10.2 ± 0.28 |
| AAAACATCAAAAATGTGTACATATATATATATATAT [XGTACX_site8884] | 10.3 ± 0.21 |
| TCTTAAAATATATAGGTGCAAAAAAAAAAAAAAAAA | 8.31 ± 0.13 |
| TAACTAAGGAATAATACACACAGAAATATAGATTTA [CACACA_site6293] | 8.41 ± 0.42 |
| ATATATATATATATATGTACTTATTTATTTATTTAT [XGTACX_site4645] | 10.2 ± 0.51 |
| TGTAATAAATAGTACACACACACATATATATATATT [CACACA_site1388] | 8.73 ± 0.38 |
| ACGGAAAAAGAAAAGGTGCATATGGACACAATATAT | 9.35 ± 0.17 |
| AAATATATTATAAATTGTACGTTTATATATATTATT [XGTACX_site5110] | 8.29 ± 0.37 |
| TTATCATTTTAAATCACACACATATATAAATATGTA [CACACA_site7359] | 8.28 ± 0.35 |

| Sequence | gcPBM binding intensity (ln) |
| --- | --- |
| ATTCTAAATAATAAGAGTACAAATAATATGGAGAAG [XGTACX_site5209] | 9.12 ± 0.51 |
| ATATATATTTATATATGTACATATTTTTGTGTATTT [XGTACX_site1183] | 8.55 ± 0.43 |
| TTTTATACATAAATGTGTACGTATATATAATGAATT [XGTACX_site2762] | 8.59 ± 0.32 |
| AAATTTATAAAGAACACACACATATATATATATATA [CACACA_site48] | 10.2 ± 0.27 |
| AAAAAAAAAAAAAAAACACACATATATGTATATATA [CACACA_site3276] | 8.28 ± 0.5 |
| TTATATAACACGGGGAGGACACAAGAAATAAAGAGC [XGTACX_site2148] | 9.13 ± 0.29 |
| TATATATGTTAAAACGTGCACATATATATATATATA [GTGCAC_site9589] | 10.2 ± 0.21 |
| ATTTTGTTTTTTTTTGCACACCATAAGGAGTGTAGG [CACACA_site1414] | 8.84 ± 0.41 |
| AATAATATATTTAGGGGTACATAATAATATATTTTA [XGTACX_site8366] | 8.81 ± 0.6 |
| TGAAAAAATATAATTTGTACATATCAGGCAAAAATG [XGTACX_site1824] | 8.68 ± 0.38 |
| AACACAAGAACAGAACGTACACACACATATATATAT [XGTACX_site7347] | 9.76 ± 0.16 |
| TATATATGTTTTTATGTACACACTTTTAACCTAAGA [CACACA_site1149] | 8.71 ± 0.36 |
| ATATATATATATATAACACACGCAAAAAAATTAAAT [CACACA_site8395] | 10.2 ± 0.26 |
| ATATATATATATATATGTACTGAATAAAGAACAAAA [XGTACX_site5400] | 10.1 ± 0.42 |
| ATTTTTTTTTTTAATACACACAATTTTGATGAAGCA [CACACA_site3157] | 8.26 ± 0.41 |
| ATGGAAATAAAAAAAAAAAAAAAAAAAAATATATAT [GTGCAC_negctrl_site67] | 8.36 ± 0.33 |
| TGAATACTTATGTTCGCACACATGCAAATTAAAAAA [CACACA_site4048] | 8.62 ± 0.22 |
| ATTTTGTTATGAAACACACACATATAAATATAAATA [CACACA_site7679] | 8.51 ± 0.3 |
| AAAAAAAAAAGAAACACACACATATATATATATAAT [CACACA_site5052] | 8.61 ± 0.52 |
| TTTTTTATTTTAAAAACATGCATAAAATATAATAGT [TGCATGCA_site762] | 8.94 ± 0.42 |
| AAATGTTGAAATGATACACACATATAAATATAAATA [CACACA_site7229] | 8.53 ± 0.42 |
